Screens from PubChem BioAssay.
Pf apPOL inh = Pf-apPOL DNA polymerase inhibition. inhibition, % at 10 µM. AID 1794808. actives 0.25% (n = 210,000). Recombinant Pf-apPOL, molecular beacon fluorescence, 1.5 h
mHTT CaM bind = inhibitors of human mutant huntingtin-calmodulin interaction; AlphaScreen His-mHTT/GST-CaM binding, luminescence; inhibition, % at 15 µM; actives 3.6% (n = 190,000); AID 1671202;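 also: 0% = both proteins with DMSO and 100% = one protein alone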
* = called active by the depositor; x = no result given; ! = not active in a repeat. Shown is part of a subset that was picked to be rich in hits. Rule as the data show it: active = inhibition above about 50%; inactive = the rest.

SMILES | Pf apPOL inh | mHTT CaM bind
O=C(Nc1ccc(C(F)(F)F)cc1)C(NS(=O)(=O)c1cccs1)c1ccccc1 (stereo unspecified) | -1 | 84*
O=C(CCc1conc1-c1ccc(F)cc1)NC1CCN(Cc2ccccc2)CC1 | -3 | 4
O=C(Nc1ccc(Cl)cn1)C1(c2ccccc2)CC1(Cl)Cl (stereo unspecified) | -4 | -21
O=S(=O)(c1ccc2[nH]c3c(c2c1)CCCC3)N1CCc2ccccc21 | -3 | 78*
CCOc1ccc(CN2CCc3nc(N4CCN(CC)CC4)ncc3C2)cc1OCC | -4 | 20
CC(=O)NC1=NC(=O)/C(=C/c2c(C)n(Cc3ccc(F)cc3)c3ccccc23)S1 | -3 | 100*
O=C(NCCC1=CCCCC1)C(=O)NC1CCCC1 | 2 | -7
Oc1ccccc1CN1CCN(c2cc(-c3ccccc3)[nH]n2)CC1 | 0 | 28
Cc1noc(-c2cccc(C(F)(F)F)c2)c1C(=O)NCc1ccccc1 | -1 | -9
CCOc1ccc(C(Nc2ccccn2)c2ccc3ccc(C)nc3c2O)cc1C (stereo unspecified) | 25 | 75*
CC1=C(C#N)C(c2cccnc2)C2=C(CC(c3ccc(Cl)cc3)CC2=O)N1 (stereo unspecified) | 1 | -4
Cc1ccc2cccc(SCc3nc(N)nc(Nc4ccccc4)n3)c2n1 | -12 | 61*
N#CC(C#N)C(C#N)(C#N)C1CCC/C(=C\c2ccco2)C1=O (stereo unspecified) | 2 | 99*
Cc1ccc2c(c1)/C(=C/c1ccc3c(c1)OCO3)c1cccnc1-2 | -4 | 52*
O=C(O)CCCNc1cc(N2CCOCC2)c2noc3c2c1C(=O)c1ccccc1-3 | -2 | 52*
COCCN=C1Nc2ccccc2NC12CCCN(C(=O)Cc1cccc(OC)c1)C2 (stereo unspecified) | -3 | 39
COc1ccc(N(CC(=O)Nc2ccc(F)cc2F)S(=O)(=O)c2ccccc2)c(OC)c1 | -6 | 0
Cc1ccc2nc(C3CN(C(=O)c4cc(-c5cccs5)[nH]n4)C3)[nH]c2c1 | -4 | 53*
COc1cc(/C=C2\C(=O)Nc3ccc(Br)cc32)cc(Cl)c1O | -38 | 100*
O=C(NCCOc1ccc2nnc(-c3ccc(F)cc3)n2n1)c1cc(-c2ccco2)[nH]n1 | 64* | -6
COc1ccccc1N1CCN(Cc2ccc(Br)o2)CC1 | 85* | 0
Cc1cccc(NC(=O)N2CCC(N3CCN(Cc4ccccc4)C3=O)CC2)c1C | -4 | 100*
CC(=O)c1ccc2[nH]c3ccccc3c2c1 | 3 | -4
COc1ccc(N2CCN(C(=O)c3cccs3)CC2)nn1 | -8 | 2
Cc1ccc(NC(=O)N2CC3CCCN3c3ccccc32)cc1F (stereo unspecified) | 1 | 90*
SMILES | Pf apPOL inh | mHTT CaM bind
CCc1ccc(C2N(c3cc(Cl)ccc3OC)C(=O)C3CCCN32)cc1 (stereo unspecified) | -3 | 33
CCN(CC)CCC(c1ccc(OC)cc1)c1c(O)cc(OC)cc1OC (stereo unspecified) | -2 | 16
CC1(C)CC(=O)C2=C(C1)c1c(ccc3ncccc13)NC2c1ccc(Br)cc1 (stereo unspecified) | 3 | 25
Cc1[nH]c2ccc(Cl)cc2c(=O)c1CN1CCCC1 | 0 | 0
CCC(=O)Nc1ccc(O)c(-c2nc3cc(C)ccc3o2)c1 | 54* | 6
CC(C)CCCC(C)C1CCC2C3CC=C4CC(OC(=O)C=Cc5c6ccccc6cc6ccccc56)CCC4(C)C3CCC12C (stereo unspecified) | 6 | 2
Cn1nc(C(=O)NCc2ccccc2)c2c1CCN(C(=O)CC1CCCC1)C2 | -3 | 71*
COCCN=C1Nc2ccccc2NC12CCCN(C(=O)Nc1ccc(OC)cc1)C2 (stereo unspecified) | -6 | 100*
C(#CC1(N2CCOCC2)CCCC1)c1ccccc1 | -5 | -1
N#CC1=C(N)NC(SCC(=O)Nc2ccc(Br)cc2)=C(C#N)C12CCCCC2 | -8 | 83*
Cc1cccc2c1NC(=O)C2(c1ccc(O)cc1)c1ccc(O)cc1 | 0 | 21
COc1ccc(C(=O)NCc2nc3ccccc3n2Cc2ccccc2F)cc1OC | 1 | 58*
COc1ccc(NC(=O)C2OC3OC(C)(C)OC3C3OC(C)(C)OC23)c(OC)c1 (stereo unspecified) | -2 | 6
Clc1ccc(Cc2nc(-c3cccc(-c4ccn[nH]4)c3)no2)cc1 | 2 | 91*
C[C@H]1C(c2cccc(Cl)c2)=NN(c2ccccc2)[C@@H]1CO | -3 | -84
Cc1noc(C)c1CCC(=O)N1CCC(c2nncn2C(C)C)CC1 | 0 | -4
O=C(NCc1ccc2[nH]c3c(c2c1)CCCC3)C12CC3CC(CC(C3)C1)C2 | -6 | 98*
O=C(CCc1ccccc1)N1CCOc2ccccc2C1 | 1 | -7
CC(=O)N1CCN(C2=Nc3ccccc3Oc3ccccc32)CC1 | -2 | 19
COc1cc2c(cc1[N+](=O)[O-])OCO2 | x | -5
COc1ccc(N2C(=O)N(c3ccc(Cl)c(Cl)c3)C3CS(=O)(=O)CC32)cc1 (stereo unspecified) | -2 | 4
COc1ccccc1CN1Cc2cccc3c2[C@@H](CC1=O)[C@H](O)[C@H](O)C3 | -3 | -2
O=C(c1ccc(F)cc1)N1CCN(Cc2cccc(Br)c2)CC1 | -2 | 11
COc1cc(/C=C2\C(=O)ON=C2C)ccc1OCc1ccc(F)cc1 | -2 | 99*
COC(=O)CNC(=O)N1CCC2(CC1)Nc1ccccc1-n1cccc12 | 0 | 47
SMILES | Pf apPOL inh | mHTT CaM bind
Cc1cccc(-n2c(CN3CCN(C(=O)Nc4ccccc4)CC3)nc3cccnc32)c1 | -2 | -5
O=C(NCCSS(=O)(=O)O)c1ccco1 | -1 | -5
O=C(O)CCCN1C(=O)CC(N2C(=O)C(=CC=Cc3ccccc3)SC2=S)C1=O (stereo unspecified) | -67 | 54*
Cn1cc2c(c1-c1ccccc1)c(=O)n(C)c(=O)n2C | -4 | -1
COc1ccccc1C1=NN(C(=O)CN2CCOCC2)C(c2ccc(C)cc2)C1 (stereo unspecified) | -2 | 38
Cc1ccnc(N2CCC(C(=O)NCCCN3CCN(c4ccccc4F)CC3)CC2)n1 | 1 | -1
CCN(CC)CCCC(C)Nc1c2ccc(Cl)cc2nc2ccc(OC)cc12 (stereo unspecified) | 62* | x
CN(CC(=O)NCc1cccnc1)S(=O)(=O)c1ccc2[nH]c3c(c2c1)CCCC3 | -5 | 21
Cc1ccc(-c2nc(CN3CCN(C(=O)c4ccc(Cl)cc4)CC3)no2)cc1 | 1 | 13
Cc1ccc(S(=O)(=O)N2CCN(C(=O)c3ccccc3)C2c2ccc(N(C)C)cc2)cc1 (stereo unspecified) | -17 | 56*
CCS(=O)(=O)c1ccc(-c2nnc(NC(=O)c3c[nH]c4ccccc34)o2)cc1 | -85 | 13
COc1ccc(C2=NC3(CCN(CC(=O)Nc4ccc(Cl)cc4F)CC3)NC2=O)cc1 | -2 | 3
Cc1cccc(NCc2cccc([N+](=O)[O-])c2)c1 | 5 | 37
COc1ccc(-c2c3c(=O)n(C)c(=O)n(C)c3cn2-c2cc(C)c(C)cc2N)cc1 | 68* | 50
COc1cc(C2=N/C(=C\C=C\c3ccccc3)C(=O)O2)cc(OC)c1OC | 1 | 61*
Cc1cccc(S(=O)(=O)NC2CCN(c3ccc(F)cc3)C2=O)c1 (stereo unspecified) | 1 | -10
Cc1ccccc1N1CC23C=CC(O2)C(C(=O)O)C3C1=O (stereo unspecified) | -3 | 1
COCCN=C1Nc2ccccc2NC12CCCN(C(=O)c1ccc(OC)c(OC)c1)C2 (stereo unspecified) | -1 | 6
O=C(NCCC1=CCCCC1)C(=O)NCC1(CO)CC1 | -3 | -5
CCC(=O)Nc1nc2ccccc2n1CC | -15 | -2
COc1ccc(-c2ccc3nc(C(=O)NCc4cccnc4)cn3c2)cc1 | 4 | 59*
